# Source: PubChem
# VCAM1 pot: TNF alpha stimulated VCAM1 expression potentiation. HUVEC TNFa-stimulated VCAM-1 immunofluorescence, high-content imaging; scaled per plate to unstimulated/TNFa-only wells. activation, % at 2 µM. 93,000 tested, 0.19% active. AID 808;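 active = activation above the screen mean plus 3 SD, with well images confirming the hit on visual review, cut at about 28% in these data, passing the limit was not always enough; inconclusive = activation above that limit but images do not confirm it; inactive = activation not above that limit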;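 also: signal is the number of cytoplasmic VCAM-1 stained grains per positive cell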
# VCAM1 pot confirm: potentiators of TNFa-induced VCAM1 expression, confirmation, imaging, HUVEC, triplicate retest; HUVEC TNFa-stimulated VCAM-1 immunofluorescence imaging; 230 tested, under 10 active; shares compounds with VCAM1 pot; activation, % at 2 µM;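 active = activation above 30% in triplicate retests at 2 µM, then confirmed by visual review of the well images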
# Hits are given with their value; n = inactive; u = inconclusive. The full list was thinned out, with hits kept by preference.
SMILES,VCAM1 pot,others
C=C(C)C1CC=C(C)/C(=N/NC(=O)COc2cccc3ccccc23)C1 (stereo not given),n,
CCc1cccc(CC)c1NC(=O)C1SC(=Nc2ccccc2C)C(c2nc3ccccc3s2)=C1N (stereo not given),n,
CCOC(=O)Cc1csc(NC(=O)c2cccnc2)n1,n,
Cn1c(Sc2ccc(C(F)(F)F)cc2[N+](=O)[O-])nnc1-c1ccccc1,n,
CN1CCCCc2c1[nH]c1ccccc1c2=O,n,
Cc1ccc(OC(=O)CCC(=O)OCCCC(F)(F)C(F)(F)F)cc1,u,VCAM1 pot confirm=n
Fc1ccc(CSc2ncnc3sc4c(c23)CCCC4)cc1,n,
CCOC(=O)c1cc(C#N)c(N2CCCC2)nc1-c1ccccc1,n,
N#CC(/C(=N/S(=O)(=O)c1cccs1)c1ccccc1)c1nc2ccccc2[nH]1 (stereo not given),n,
O=C(NC1CCCc2ccccc21)c1cncc(Br)c1 (stereo not given),n,
Cc1cc(OCC(=O)NCc2nc(-c3ccccc3)no2)c(C)cc1Br,n,
CN(CC(=O)NCc1ccncc1)S(=O)(=O)c1ccc(F)cc1,n,
CCCNC(=O)CCC(NS(=O)(=O)c1ccc(C)cc1)C(=O)NCCC (stereo not given),73.0,VCAM1 pot confirm=n
CCOC(=O)C1=C(c2ccccc2)Nc2nc(C)nn2C1c1cccc(OC)c1OC (stereo not given),n,
CCCC(C)C(=O)Nc1ccncc1 (stereo not given),n,
CC(C)(C)C1CCC2(CC1)C(Nc1cccc(C(F)(F)F)c1)=NC(=S)N2CC#N (stereo not given),u,VCAM1 pot confirm=n
Cc1cc(C(=O)CSc2nnc(Cc3ccccc3)o2)c(C)n1Cc1ccc2c(c1)OCO2,53.5,VCAM1 pot confirm=n
CCN(CC)S(=O)(=O)c1cc([N+](=O)[O-])ccc1NNC(=O)Nc1ccc(Cl)c(Cl)c1,n,
CCCN1CNC(=S)N(c2cc(C)ccc2C)C1,n,
CCOC(=O)Cn1nc(C)n(-c2ccc(C(C)C)cc2)c1=O,n,
CC(C)(C)C(=O)N1CCN(c2c(Cl)cccc2[N+](=O)[O-])CC1,n,
CCCn1c(=N)n(CCOCCOCCn2c(=N)n(CCC)c3ccccc32)c2ccccc21,n,
Cc1ccc(CNC(=O)CSc2ncccn2)cc1,n,
Cc1cccc(C2CC(c3ccc(Br)cc3)Nc3nc(N)nn32)c1 (stereo not given),n,
O=C1O/C(=C/C(=O)N2CCOCC2)c2ccccc21,n,
SMILES,VCAM1 pot,others
C=C(C)CSc1nc(N)c2c(C)c(C)sc2n1,n,
CC1=C(C)/C(=N/OC(=O)c2cccc([N+](=O)[O-])c2)C=CC1=O,n,
CCSc1nc(O)c(Cc2ccccc2)c(=O)[nH]1,n,
CCNc1ccc(Br)cc(C(=O)/C=C/c2ccc(Cl)cc2Cl)c1=O,n,
COc1cccc(/C=C/C(=C2\C(=O)N(c3ccccc3)N=C2C)c2ccc(Br)cc2)c1OC,n,
CCOC(=O)Cc1nnc(NC(=O)CSc2nnc3c4ccccc4n(C)c3n2)s1,n,
CCOC(=O)c1cnn(-c2ccccc2)c1-n1cccc1C(=O)C(=O)Nc1ccc(F)cc1,n,
Cc1ccc(OCC(=O)Nc2ccc([N+](=O)[O-])cn2)cc1C,n,
CC(=O)Nc1ccc(S(=O)(=O)NC(CC(=O)NC2CCCCC2C)C(C)C)cc1 (stereo not given),30.9,VCAM1 pot confirm=n
CCOc1cc(S(=O)(=O)NC2CCCCCC2)ccc1F,n,
CNc1nc(NC)nc(-n2c(C(F)(F)F)nc3ccccc32)n1,n,
CCOC(=O)c1sc(NC(=O)/C=C/c2cnn(CC)c2C)c(C(=O)OCC)c1C,n,
CCc1ccc(Nc2oc(C)cc(=O)c2C(C)=O)cc1,n,
CC(C)(C)S(=O)c1cccs1 (stereo not given),n,
N#Cc1ccccc1CSc1nc(N2CCCCC2)nc(N2CCCCC2)n1,n,
CCN1C(=O)C(CC(=O)Nc2ccc(Br)cc2)N(CCCc2ccccc2)C1=S (stereo not given),n,
CC(=O)c1ccc(NS(=O)(=O)c2ccc(CC(C)C)cc2)cc1,n,
O=C(NC(C(=O)c1ccccc1)n1ccc(=O)[nH]c1=O)c1ccccc1 (stereo not given),n,
CCn1cc([N+](=O)[O-])c(C(=O)N2N=C3/C(=C/c4cccs4)CCCC3C2c2cccs2)n1 (stereo not given),n,
COc1cc2[nH]c(=O)n(CCCCCC(=O)N3CC=C(c4ccccc4)CC3)c(=O)c2cc1OC,n,
CN(C)CCCN1C(=O)C(=O)/C(=C(/O)c2ccc3c(c2)OCO3)C1c1ccccn1 (stereo not given),n,
CCOC(=O)c1cc2c(nc1N)CC(C)(CC)OC2 (stereo not given),n,
CCN(CC)CC(C)OC(=O)COc1ccc(OC)cc1 (stereo not given),n,
Cc1occc1C(=O)NNC(=O)NC12CC3CC(CC(C3)C1)C2,n,
O=C(O)c1ccc(NC(CSCc2cccc(F)c2)C(=O)O)c([N+](=O)[O-])c1 (stereo not given),n,
SMILES,VCAM1 pot,others
Cc1ccc(Cl)cc1NC(=O)CC(O)(C(F)(F)F)C(F)(F)F,n,
Cc1ccc(Oc2ncccc2/C=N/OCc2ccc(Cl)c(Cl)c2)cc1,n,
COCCNC(=O)CSc1nc2ccccc2c(=O)n1CCCC(=O)NCc1ccccc1,n,
CCOc1ccc2nc(SCC(=O)NC(=O)NCc3ccco3)[nH]c2c1,n,
Cc1cc(S(=O)(=O)N2CCCC2)ccc1OCC(=O)NCc1ccco1,n,
COc1ccc(OCC(=O)N2CC3(C)CC2CC(C)(C)C3)cc1 (stereo not given),n,
Cc1ccc(S(=O)(=O)Cc2ccc(C(=O)O)o2)cc1,n,
CCOC(=O)C1CCCN(Cc2sccc2C)C1 (stereo not given),n,
O=S(=O)(NCc1ccco1)c1ccc(S(=O)(=O)N2CCCCC2)cc1,n,
CCOC(=O)C1=C(O)/C(=C/c2ccc(C)o2)SC1=NC(=O)c1ccccc1C,n,
CCOc1cccc(C(=O)Nc2ccc3oc(Cc4ccc(Cl)cc4)nc3c2)c1,n,
CCCCNC(=O)CN(c1cccc(Br)c1)S(C)(=O)=O,n,
CNC(=O)c1ccccc1S(=O)(=O)c1ccccc1C#N,n,
O=C1OCC(CO)(CO)N=C1NNc1ccccc1Cl,n,
Cc1ccc(S(=O)(=O)N(C)CC(=O)NC2CC(C)(C)NC(C)(C)C2)cc1,n,
Cc1ccc(C(=O)C(OC(=O)COc2ccccc2C)c2ccccc2)cc1 (stereo not given),n,
c1ccc(-c2nnc3sc(-c4ccncc4)nn23)cc1,n,
COc1ccc(S(=O)(=O)Nc2nc3n(n2)C(c2ccc(Cl)cc2)CC(=O)N3)cc1 (stereo not given),n,
Cc1cc(C)c(C#N)c(=N)o1,n,
Cn1c(SCCCC(=O)c2ccc(Br)cc2)nnc1-c1ccncc1,n,
Cn1c(CN2CCOCC2)nnc1SCC(=O)Nc1nccs1,n,
O=C(CSc1nnc(Cc2cccs2)n1-c1ccccc1)NCc1ccc2c(c1)OCO2,n,
CCCCC(=O)Nc1ccccc1C(=O)N1CCOCC1,n,
O=C(NC(NCCCN1CCOCC1)(C(F)(F)F)C(F)(F)F)C1CCCCC1,n,
C/C(=N\Nc1nc2c(s1)CCCC2)c1ccccc1,n,
SMILES,VCAM1 pot,others
Cc1nnsc1C(=O)Nc1cccc(Cl)c1Cl,n,
COc1nn(C(C)C(=O)N2N=C(C(F)F)CC2(O)C(F)F)cc1[N+](=O)[O-] (stereo not given),n,
COc1ccc(CCN2C(=O)C(O)=C(C(=O)c3ccco3)C2c2cccs2)cc1OC (stereo not given),n,
CC(C(=O)Nc1ccccc1Sc1ccccc1)N(c1ccccc1)S(C)(=O)=O (stereo not given),n,
CCC(C(=O)N1CCN(c2cccc(Cl)c2)CC1)c1ccccc1 (stereo not given),n,
CN(C(=O)CSc1nc(N)nn1-c1ccccc1)c1ccccc1,n,
